# Screens deposited in PubChem BioAssay by National Center for Advancing Translational Sciences (NCATS).
# Compounds with a hit are over-represented: about 1.1% of the library has one in this group of screens.
# AmpC detergent = qHTS Inhibitors of AmpC Beta-Lactamase (assay with detergent); P00811; AmpC hydrolysis of nitrocefin, absorbance 480 nm, 0.01% Triton; Potency, µM (highest dose often 114 µM), inactives show at the top dose activity change, negative = inhibition, usual class: inhibitors; actives 0.041% (n = 370,000);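 note: 0% = no-compound wells and -100% = no-enzyme wells; nearly all actives have a fitted effect of over 25% in size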
# Target sequence (P00811 whole entry, looked up): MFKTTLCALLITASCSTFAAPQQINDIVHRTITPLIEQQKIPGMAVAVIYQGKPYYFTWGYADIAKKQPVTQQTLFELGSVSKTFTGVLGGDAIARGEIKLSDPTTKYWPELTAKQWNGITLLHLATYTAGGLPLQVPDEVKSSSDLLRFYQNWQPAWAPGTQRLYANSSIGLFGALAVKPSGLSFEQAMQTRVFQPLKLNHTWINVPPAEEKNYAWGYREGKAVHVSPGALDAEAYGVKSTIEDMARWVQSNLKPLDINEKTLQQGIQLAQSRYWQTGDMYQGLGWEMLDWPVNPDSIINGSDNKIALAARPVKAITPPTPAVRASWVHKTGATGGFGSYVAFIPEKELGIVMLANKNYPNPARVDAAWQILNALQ
#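 20 mM phosphate pH 7.0 + 0.01% (detergent screen) or 0.0001% Triton X-100; 5.3 nM AmpC reagent; cpd preinc 15 min RT; nitrocefin (800 uM stock) to start; A480 q20 s × 4 min; Activity was normalised to no-enzyme and no-compound control wells.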
# AMA1 RON2 block = qHTS for Inhibitors of AMA1-RON; Towards Development of Antimalarial Drug Lead: Primary Screen | Potency, µM (series often up to 58.2 µM), for the others: at the top dose activity change, negative = inhibition, usual class: inhibitors | AlphaScreen AMA1-biotinylated RON2 peptide binding | actives 0.2% (n = 360,000) | Plasmodium falciparum AMA1 (3D7) - RON2 peptide interaction;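 note: 0% = vehicle wells and -100% = peptide control; nearly all actives have a fitted effect of over 45% in size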
#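 AMA1 (3D7) with his tag at 25 nM final met compounds first, then biotinylated RON2 peptide at 25 nM; detection used donor plus acceptor beads, 10 µg/mL apiece, read by AlphaScreen after 30 min at room temperature.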
# Giardia FBPA inh-1 = qHTS Assay for Inhibitors of Fructose-1,6-bisphosphate Aldolase from Giardia Lamblia; AID 2451, 2010; purified Giardia FBPA; Potency, µM (highest dose often 59.6 µM), for the others: at the top dose activity, negative = inhibition, hits mostly inhibitors; actives 0.71% (n = 290,000); A8B2U2; note: nearly all actives have a fitted effect of over 55% in size
#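 40 nM FBPA preincubated 10 min at RT with compound (up to 57.5 uM final), then substrate plus GAPDH/TPI/NAD/arsenate coupling and diaphorase/resazurin added. Fluorescence read after 20 min at RT, 525/598 nm.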
# AmpC inh no detg = qHTS Inhibitors of AmpC Beta-Lactamase (assay without detergent); P00811; AmpC nitrocefin hydrolysis, absorbance 480 nm, 0.0001% Triton; Potency, µM (doses to about 57.1 µM), without a hit: at the highest dose activity change, negative = inhibition, hits mostly inhibitors; actives 0.52% (n = 330,000);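 note: plate controls were no compound for no effect and no enzyme for full effect; nearly all actives have a fitted effect of over 20% in size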
#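 20 mM phosphate pH 7.0 + 0.01% (detergent screen) or 0.0001% Triton X-100; 5.3 nM AmpC reagent; cpd preinc 15 min RT; nitrocefin (800 uM stock) to start; A480 q20 s × 4 min; Activity was normalised to no-enzyme and no-compound control wells.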
# Giardia growth = qHTS Assay for Inhibitors of Fructose-1,6-bisphosphate Aldolase from Giardia Lamblia: Giardia lamblia growth inhibition; shares compounds with Giardia FBPA inh-1; actives 5% (n = 1,500); Giardia lamblia trophozoite growth inhibition; Potency, µM (series often up to 57.5 µM), for the others: at the highest dose activity change, negative = inhibition, usual class: inhibitors; AID 2785, 2010;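 note: trophozoites exposed to compound for 48 h at 37 °C; nearly all actives have a fitted effect of over 70% in size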
# Mammal cell tox = qHTS Assay for Inhibitors of Fructose-1,6-bisphosphate Aldolase from Giardia Lamblia: Mammalian cellular toxicity | AID 2786, 2010 | mammalian cell viability counter-screen, qHTS | Potency, µM (titrated, usually from 57.5 µM), without a hit: at the top dose viability change, negative = toxicity, hits mostly inhibitors | shares compounds with Giardia FBPA inh-1 | actives 4% (n = 1,500);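 note: Chinese hamster ovary cells used as mammalian cytotoxicity surrogate; viability measured as cellular ATP by luminescence; compound exposure lasted 48 h before reading; nearly all actives have a fitted effect of over 60% in size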
# Giardia FBPA inh-2 = qHTS Assay for Inhibitors of Fructose-1,6-bisphosphate Aldolase from Giardia Lamblia: Primary screen confirmation | AID 2787, 2010 | Potency, µM (series often up to 57.5 µM), without a hit: at the top dose activity change, negative = inhibition, most hits filed as inhibitors | actives 5% (n = 1,500) | shares compounds with Giardia FBPA inh-1 | purified Giardia aldolase enzyme activity, qHTS; note: nearly all actives have a fitted effect of over 45% in size
# Rabbit aldolase = qHTS Assay for Inhibitors of Fructose-1,6-bisphosphate Aldolase from Giardia Lamblia: Rabbit FBPA Selectivity; Rabbit muscle FBPA enzyme inhibition, selectivity counter-screen; actives 4% (n = 1,500); Potency, µM (top dose mostly 57.5 µM), inactives show at the top dose activity, negative = inhibition, actives largely listed as inhibitors; AID 2794, 2010; shares compounds with Giardia FBPA inh-1; note: nearly all actives have a fitted effect of over 60% in size
# GAPDH coupling = qHTS Assay for Inhibitors of Fructose-1,6-bisphosphate Aldolase from Giardia Lamblia: Coupling assay counterscreen confirmation | AID 2795, 2010 | GAPDH coupling enzyme counterscreen, biochemical, qHTS | actives 6% (n = 1,500) | shares compounds with Giardia FBPA inh-1 | Potency, µM (titrated, usually from 57.5 µM), for inactives: at the top dose activity change, negative = inhibition, hits mostly inhibitors; note: nearly all actives have a fitted effect of over 55% in size
# * = called active by the depositor; u = inconclusive; x = not tested or not shown; [ ] = remark or other dose. Calls come from the whole dose curve; as a rule, active = well fitted curve in the direction sought with a large enough effect; inconclusive = small, poorly fitted or top-dose-only effect, or another doubt; inactive = no such curve, though single readings can be large; an effect the other way counts as inactive or inconclusive. Unless noted, % is set by controls: 0 for no effect and ±100 for the full control effect; potency is the fitted concentration of half-maximal effect.
SMILES,AmpC detergent,AMA1 RON2 block,Giardia FBPA inh-1,AmpC inh no detg,Giardia growth,Mammal cell tox,Giardia FBPA inh-2,Rabbit aldolase,GAPDH coupling
COc1ccc(NC(=O)CSc2nnc(-c3ccccn3)n2N)cc1Cl,-10%,-11%,1%,-25%,x,x,x,x,x
N[C@H](C(=O)O)[C@@H]1C[C@@H]1C(=O)O,x,x,-3%,x,x,x,x,x,x
C=CCC(NCc1ccccc1)c1ccc(OC)cc1 (centres undefined),u,15%,14µM*,-11%,19%,4%,3%,8%,8%
CC1=CC(=O)NP(=O)(Oc2ccc3ccccc3c2)N1 (centres undefined),-9%,0%,16µM*,-2%,u,10%,-17%,7%,12%
CC(=O)N1CCN(C(=S)NC(=O)c2ccc(S(=O)(=O)N3CCOCC3)cc2)CC1,0%,15%,14µM*,-21%,-7%[10.4 µM],3%,9%,11%,5%
Cc1c(N=C2C=C(Br)C(=O)C(Br)=C2)c(=O)n(-c2ccccc2)n1C,1%,u,14µM*,-48%,-12%[10.4 µM],0%,u,-27%,u
Cc1nnc(N/N=C/c2c(Cl)cccc2Cl)n1N,-1%,33%,22µM*,-17%,13%,8%,-15%,-3%,-1%
CN1CCN(C2=C(NS(=O)(=O)c3cccs3)C(=O)c3ccccc3C2=O)CC1,3%,-17%,u,-12%,x,x,x,x,x
NNc1ccc(Cl)nn1,-9%,75%,20µM*,-25%,12%,-1%,-5%,0%,-17%
Cc1ccsc1-c1cc2nc(NCCCN(C)C)n(C)c(=O)c2s1,x,-3%,x,x,x,x,x,x,x
CN(c1ccc(OCC(=O)Nc2nc(-c3ccccc3)cs2)cc1)S(=O)(=O)c1ccc(F)cc1,-1%,-5%,-3%,-17%,x,x,x,x,x
CCC(=O)N1CCCc2cc(S(=O)(=O)N3CCC(C(=O)Nc4ccc(C#N)cc4)CC3)ccc21,0%,x,x,x,x,x,x,x,x
CC1CC1C(=O)OCC(=O)Nc1ccc(Cl)cn1 (centres undefined),x,-6%,x,-19%,x,x,x,x,x
Cc1cc(C)n(NC(=S)NC2CCCC2)c(=O)c1C#N,10%,-9%,18µM*,-12%,5%,9%,0%,15%,2%
CC(=O)Nc1ccc(S(=O)(=O)NCCc2cn3ccsc3n2)cc1,6%,x,x,x,x,x,x,x,x
CCOC(=O)C1CCCN(c2c(NCCCN(CC)c3ccccc3)c(=O)c2=O)C1 (centres undefined),2%,4%,0%,u,x,x,x,x,x
COc1ccc(N(C)C(=O)c2cc(S(=O)(=O)N3CCc4ccccc43)cn2C)c(OC)c1,3%,x,x,x,x,x,x,x,x
O=C(CCc1ccccc1)NNC(=O)c1ccccn1,9%,100%,18µM*,-11%,11µM*,u,3%,2%,-4%
COC(=O)c1cccnc1NC(=S)NNC(=O)c1ccncc1,-15%,79%,7.1µM*,-7%,65%,20%,-7%,8%,-20%
O=C(N/N=C/c1cc(Br)c(Br)o1)c1ccc2c(c1)OCCO2,0%,3%,13µM*,-51%,12%,-15%,-8%,-8%,1%
O=C(NNC(=O)c1ccccc1[N+](=O)[O-])c1cnccn1,4%,83%,20µM*,-11%,u,-13%,2%,1%,-4%
Cc1cc(C)c(NC(=O)CSC2=Nc3ccccc3C3=NC(CC(=O)NCc4cccs4)C(=O)N23)c(C)c1 (centres undefined),-1%,x,x,x,x,x,x,x,x
